Rows were chosen to be rich in hits. Some 11% of all compounds tested hit in one or more screens of this group.
Gal4-VP16 FLuc: inhibits Gal4-VP16 luciferase reporter, ROR gamma counter-screen; Drosophila S2 Gal4-VP16 UAS-luciferase, luminescence, 20 h; 310,000 compounds, 3.5% hits; Potency, µM (titrated, usually from 53.6 µM), inactives show at the highest dose activity, negative = inhibition, actives largely listed as inhibitors; AID 2546;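 note: Gal4-VP16 expression switched on by copper sulfate through the metallothionein promoter; potency is the fitted concentration of half-maximal effect; % is set by controls: 0 for no effect and ±100 for the full control effect; nearly all actives have a fitted effect of over 50% in size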
RORgamma inh: blocks mouse ROR gamma transcriptional activity. P51450. Drosophila S2 Gal4-RORgamma UAS-luciferase reporter, 20 h. Potency, µM (doses to about 53.6 µM), for the others: top-dose activity change, negative = inhibition, hits mostly inhibitors. 310,000 compounds, 5.4% hits; note: potency is the fitted concentration of half-maximal effect; % is set by controls: 0 for no effect and ±100 for the full control effect; nearly all actives have a fitted effect of over 60% in size
Target sequence (P51450 whole entry, looked up, the tested form may be a part): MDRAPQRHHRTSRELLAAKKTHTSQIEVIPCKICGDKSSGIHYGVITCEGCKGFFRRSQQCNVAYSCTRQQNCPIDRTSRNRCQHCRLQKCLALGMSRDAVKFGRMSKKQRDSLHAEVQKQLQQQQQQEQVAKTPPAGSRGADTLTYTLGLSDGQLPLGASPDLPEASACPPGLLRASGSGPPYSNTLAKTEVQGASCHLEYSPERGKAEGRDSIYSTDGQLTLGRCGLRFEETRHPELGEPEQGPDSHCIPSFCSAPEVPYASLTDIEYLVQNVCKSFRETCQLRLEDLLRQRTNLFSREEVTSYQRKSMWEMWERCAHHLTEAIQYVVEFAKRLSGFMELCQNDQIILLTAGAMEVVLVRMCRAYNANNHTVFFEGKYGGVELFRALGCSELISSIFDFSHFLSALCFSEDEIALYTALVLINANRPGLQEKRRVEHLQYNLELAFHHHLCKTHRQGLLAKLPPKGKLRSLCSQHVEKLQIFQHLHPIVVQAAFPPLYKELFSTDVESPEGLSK
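Using a luciferase readout, inhibitors were identified by reduced reporter activity in Drosophila cells coexpressing a copper-inducible Gal4–ROR gamma fusion and UAS-driven Photinus luciferase, incubated 20 hr after 700 uM copper sulfate.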
MCF10A rerep: induces DNA re-replication in MCF 10a normal breast cells; MCF 10A DNA re-replication, Hoechst nuclear intensity, 48 h; Potency, µM (titrated, usually from 46.1 µM), for the others: top-dose activity, positive = re-replication, hits mostly activators; 350,000 compounds, 2.9% hits; AID 624296; note: potency is the fitted concentration of half-maximal effect; % of control where 0% means no effect; nearly all actives have a fitted effect of over 50% in size
IL1B secr inh: inhibitors of inflammasome signaling (IL-1 beta secretion); THP-1 LPS/ATP IL-1B secretion, AlphaLISA, 16 h; hits give low values; AID 743279; activity change, % at 57.5 µM; 360,000 compounds, 4.7% hits; in the data active = activity change below about -50%; inconclusive = mostly about -30% to -49%; note: % is set by controls: 0 for no effect and ±100 for the full control effect
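THP-1 cells pretreated 1 hr with compounds (up to 57.5 uM final), then stimulated with LPS (250 ng/mL final) plus ATP (1.25 mM final); secreted IL-1B measured by AlphaLISA after 16 hr, decreased signal indicating inhibition.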
SW480 rerep: DNA re-replication induction in SW480 cells; SW480 DNA re-replication, Hoechst DNA content imaging, 48 h; Potency, µM (doses to about 46.1 µM), for inactives: at the top dose re-replication activation, hits mostly activators; 340,000 compounds, 1.8% hits; AID 624297; note: potency is the fitted concentration of half-maximal effect; % of control where 0% means no effect; nearly all actives have a fitted effect of over 55% in size
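Compounds, transferred as 23 nL by pin tool, were incubated with cells for 48 hr; DNA content per nucleus was then quantified by Hoechst staining and fluorescence plate imaging.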
The depositor's hits bear a star; i = inactive; ? = inconclusive; · = no result given; [ ] = remark or other dose. Unless noted, calls come from the whole dose curve; as a rule, active = well fitted curve in the direction sought with a large enough effect; inconclusive = small, poorly fitted or top-dose-only effect, or another doubt; inactive = no such curve, though single readings can be large; an effect the other way counts as inactive or inconclusive.

SMILES | Gal4-VP16 FLuc | RORgamma inh | MCF10A rerep | IL1B secr inh | SW480 rerep
S=c1nc[nH]c2c1ncn2-c1ccc(Cl)cc1 | · | · | -1% | -12 | -4%
CC(=Nc1ccccc1)C1=C(O)C(Cc2ccccc2)NC1=O (configuration not stated) | · | · | ? | 24 | 0.16µM*
COc1ccc(-c2nn(-c3ccccc3)cc2/C=N/Nc2ccc3ccccc3n2)cc1OC | 5µM* | 1.8µM* | ? | -25 | 26µM*
CC(=O)N1N=C(c2ccccc2)CC1c1cn(Cc2ccccc2)c2ccccc12 (configuration not stated) | ? | ? | 21µM* | -4 | ?
S=c1[nH]nc(-c2ccncc2)n1/N=C/c1cccc2ccccc12 | -9% | -10% | · | · | ·
COc1ccccc1/C(C)=N/NC(=S)NCc1ccccc1 | 7.1µM* | 3.2µM* | -2% | ? | -2%
Cc1ccccc1S(=O)(=O)NC(=O)C1(C)CCN1C(=O)CCc1ccc(Cl)cc1Cl (configuration not stated) | · | · | · | 0 | ·
Cc1ccc(S(=O)(=O)Nc2ccnc3ccccc23)cc1 | 7% | 14% | 8% | -8 | -5%
N=c1n(CCN2CCOCC2)c2ccccc2n1CC(O)COc1ccccc1 (configuration not stated) | -3% | -25% | -5% | -15 | -7%
Cc1ccc(-c2csc3nc[nH]c(=O)c23)cc1 | -13% | 16% | 0% | -18 | -57%
CCC(=O)Nc1sc2c(c1C(N)=O)CCN(C(C)=O)C2 | -4% | ? | -2% | 7 | -9%
CCn1nc([N+](=O)[O-])c(C(C#N)c2nc3cc(C(F)(F)F)ccc3s2)c(Cl)c1=O (configuration not stated) | ? | ? | 29% | -97* | 4.6µM*
Cn1c(/C(C#N)=C(\O)c2ccc([N+](=O)[O-])cc2)nc2ccccc21 | 1% | 1% | 6% | 5 | -58%
Cc1nn(Cc2ccc(F)cc2)c(C)c1NC(=O)C1c2ccccc2Oc2ccccc21 | ? | -16% | 18µM* | -25 | 1%
Cc1cccc(C(=O)Nc2sc(-c3ccccc3)cc2C(=O)O)c1 | 2% | ? | ? | 0 | 1%
CCOC(=O)N1CCN(C(=O)c2cccc(N3C(=O)NC4CC3(C)Oc3ccc(Cl)cc34)c2)CC1 (configuration not stated) | -2% | 39% | 16µM* | 8 | 13µM*
CC1=C(C(=O)OCc2ccccc2)C(c2ccc(N3CCOCC3)cc2)NC(=O)N1 (configuration not stated) | -4% | 2% | ? | ? | -5%
CCn1c(=O)n(CC)c2cc(N3CCCC3)c(NC(=O)c3c(F)cccc3F)cc21 | -2% | 4% | ? | 20 | 25%
CCOc1ccc(-c2cc(C(=O)N3CCN(C)CC3)c3ccccc3n2)cc1 | ? | 30% | -3% | -3 | 1%
COc1cc(-c2nc3ccc4ccccc4c3c3c2CCC3)cc(OC)c1O | ? | -7% | 15µM* | -4 | ?
COc1ccc(/C=C(/NC(=O)c2ccccc2)c2nc3ccc(Cl)cc3[nH]2)cc1OC | -19% | ? | ? | -8 | -1%
O=C(Oc1ccccc1)N1CCC2(CC1)CN(c1ccccc1)C2 | -17% | 41% | · | · | ·
Cc1ccc(S(=O)(=O)Nc2ccc(O)c3ncccc23)cc1 | ? | 2.5µM* | -13% | 167 | 19%
COCCN(C(=O)CCC(=O)Nc1ccccn1)C(C(=O)NCCC(C)C)c1ccc(C)cc1 (configuration not stated) | 4% | 1% | -2% | -7 | -3%
CCCn1c(/C=C/c2ccco2)nc2ccccc21 | ? | -38% | ? | -16 | 8%
SMILES | Gal4-VP16 FLuc | RORgamma inh | MCF10A rerep | IL1B secr inh | SW480 rerep
O=C(NN1C(=O)c2ccccc2NC1c1ccccc1OCc1ccccc1)c1ccncc1 (configuration not stated) | 18% | 23% | 1% | -10 | -1%
N#CCC(=O)Nc1sc2c(c1C(N)=O)CCCC2 | 3% | ? | 23µM* | -21 | -1%
COc1ccc(-c2nn(-c3ccccc3)cc2/C=N/O)cc1OC | 1.8µM* | 1µM* | 16µM* | -11 | ?
O=C1/C(=C\c2ccc(O)cc2)SC(=S)N1c1cccnc1 | -7% | 21% | -9% | 0 | 7%
O=C(COC(=O)CC1CC2CCC1C2)Nc1ccccc1[N+](=O)[O-] (configuration not stated) | · | · | 3% | -8 | 1%
O=C(Nc1cccc(-c2nc3ccccc3[nH]2)c1)c1cccc(NC(=O)c2ccco2)c1 | ? | ? | ? | -95* | 15µM*
CCOC(=O)CSc1nnc(-c2c[nH]c3ccccc23)o1 | -19% | -11% | -1% | -93* | -12%
COC(=O)C1=C(C)[C@H](O)[C@@H](C)[C@](C)(c2cc(OC)c(C)c(OC)c2COc2ccccc2)O1 | 2% | 20% | · | · | ·
COc1ccc(NS(=O)(=O)c2cccc3ccccc23)cc1 | · | · | ? | -10 | ?
CCOc1ccccc1N1CN(C2CCCCC2)CNC1=S | 14µM* | 3.2µM* | 1% | -6 | -5%
CCOC(=O)c1sc(/N=C/c2c(O)ccc3ccccc23)cc1C | 4% | ? | 15µM* | -23 | -10%
O=C(CCN1C(=O)/C(=C/c2ccccc2)SC1=S)N[C@@H](CO)Cc1ccccc1 | -6% | -32% | ? | -61* | ?
CCc1ccc2c(c1)/C(=C/C(=O)c1cccs1)C(=O)N2 | 10µM* | 5.6µM* | ? | -106* | 9.2µM*
CCn1cc(Cl)c(C(=O)N2N=C(c3ccc4ccccc4c3)CC2c2ccccc2O)n1 (configuration not stated) | 16µM* | ? | 29% | ? | ?
COc1cccc(CNc2nc(-c3cccnc3)nc3ccccc23)c1 | -4% | 0% | 2% | -93* | -4%
O=C(Nc1ccc(F)cc1)c1nc[nH]c1C(=O)Nc1ccc([N+](=O)[O-])cc1 | 7.1µM* | 5µM* | -2% | -1 | -2%
COc1cccc(CCC(=O)Nc2cccc(S(=O)(=O)N3CCCC3)c2)c1OC | · | · | 3% | -7 | 15%
COc1ccc(-n2c(CNC(=O)COc3ccc(Cl)cc3Cl)n[nH]c2=S)cc1 | -4% | 10µM* | ? | -12 | ?
CCCCN(C(=O)c1cc(S(=O)(=O)N2CCCCC2)ccc1Cl)c1c(N)n(CCC)c(=O)[nH]c1=O | · | · | -8% | 3 | 2%
CCCN(CCC)C(=O)C1CCN(c2ccc(S(=O)(=O)N3CCOCC3)cc2[N+](=O)[O-])CC1 | -10% | -4% | 12% | 9 | -5%
Cc1cccc(C2c3[nH]c4ccccc4c3CCN2C(=O)c2cc(CC(C)C)nc(C)n2)n1 (configuration not stated) | -1% | 36% | -12% | 11 | -2%

Bioassay records: PubChem, National Center for Advancing Translational Sciences (NCATS)
